Test results: PubChem BioAssay (NCATS)
Where “and” joins values, the source holds several entries; their conditions need not be identical. Equal entries are not always repeated. Results filed as inconclusive are left out. Calls of active or inactive are those of the source. Calls come from the whole dose curve; as a rule, active = well fitted curve in the direction sought with a large enough effect; inconclusive = small, poorly fitted or top-dose-only effect, or another doubt; inactive = no such curve, though single readings can be large; an effect the other way counts as inactive or inconclusive.

What was measured:
[1] = target: Cellular tumor antigen p53 (Homo sapiens) (UniProt P04637); experiment: Primary qHTS for small molecule compounds that upregulate eGFP-tagged delta133p53alpha (in N-terminal) cells. (AID 2060322); settings: NCI-H358 eGFP-delta133p53alpha fluorescence, 24 h; activation: stronger effect = higher value; note: nearly all actives have a fitted effect of over 75% in size; note: potency is the fitted concentration of half-maximal effect;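 for activation: cells pre-induced with doxycycline then dosed without doxycycline; series mostly up to about 56 µM; 0% = DMSO vehicle and 100% = reference activator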
Sequence of Cellular tumor antigen p53 (Homo sapiens) (P04637 whole entry, looked up): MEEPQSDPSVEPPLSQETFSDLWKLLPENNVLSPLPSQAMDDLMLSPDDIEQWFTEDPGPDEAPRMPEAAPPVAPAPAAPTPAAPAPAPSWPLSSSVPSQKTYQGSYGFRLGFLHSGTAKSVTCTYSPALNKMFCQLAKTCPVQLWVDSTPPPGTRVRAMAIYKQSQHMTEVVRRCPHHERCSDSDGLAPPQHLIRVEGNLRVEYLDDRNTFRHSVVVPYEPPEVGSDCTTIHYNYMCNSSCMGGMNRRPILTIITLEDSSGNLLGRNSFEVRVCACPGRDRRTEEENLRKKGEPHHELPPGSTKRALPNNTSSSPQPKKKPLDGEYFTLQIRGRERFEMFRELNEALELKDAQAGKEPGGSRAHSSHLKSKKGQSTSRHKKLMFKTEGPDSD
In short: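 NCI-H358 cells pre-induced 24 h with 10 ng/ml doxycycline for eGFP-delta133p53alpha, plated dox-free and exposed 24 h at 37C to titrated compounds. Fixed, Hoechst-stained; gated GFP peak intensity by laser scanning cytometry, normalized to DMSO (0%) and 57.5 uM 5-azacytidine (100%).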

[2] = target: Aldehyde dehydrogenase, mitochondrial (Homo sapiens) (UniProt P05091); experiment: qHTS for Inhibitors of the Aldehyde Dehydrogenase Family (ALDH2) Primary screen (AID 2061308);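 note: plate controls were vehicle for no effect and reference inhibitor for full effect; nearly all actives have a fitted effect of over 55% in size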
[3] = BET inhibitor-based combinations targeting novel dependencies in MECOM-rearranged (r) AML: SET-2 cell line (AID 2202231); settings: SET-2 AML cells viability, CellTiter-Glo luminescence, 48 h; viability: stronger effect = lower value, concentration not given here; note: nearly all actives have a fitted effect of over 35% in size; note: potency is the fitted concentration of half-maximal effect;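 for viability: plate controls were DMSO treated cells for no effect and wells without cells for full effect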
In short: (§1)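 Viability of cells (500 per well) is scored by luminescent CellTiter-Glo at 48 hr post-dosing. Eleven-point titrations are normalized to DMSO and empty controls and reduced to AUC values.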

[4] = BET inhibitor-based combinations targeting novel dependencies in MECOM-rearranged (r) AML: OCI-AML3 cell line (AID 2202232); settings: Potency: OCI-AML3 viability; note: nearly all actives have a fitted effect of over 35% in size; note: potency is the fitted concentration of half-maximal effect
In short: as §1

[5] = BET inhibitor-based combinations targeting novel dependencies in MECOM-rearranged (r) AML: MV-4-11 cell line (AID 2202233); note: nearly all actives have a fitted effect of over 45% in size; note: potency is the fitted concentration of half-maximal effect
In short: (§2)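 Using pin-tool transfer, drugs were added in 11 doses to cells (500/well), incubated 48 hr, and assessed with CellTiter-Glo. Z-AUC is a mean-centring transformation applied separately to each screened line.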

[6] = BET inhibitor-based combinations targeting novel dependencies in MECOM-rearranged (r) AML: HNT-34 cell line (AID 2202234); note: nearly all actives have a fitted effect of over 35% in size; note: potency is the fitted concentration of half-maximal effect
In short: as §2

[7] = BET inhibitor-based combinations targeting novel dependencies in MECOM-rearranged (r) AML: AML-191 cell line (AID 2202236; note: nearly all actives have a fitted effect of over 35% in size; note: potency is the fitted concentration of half-maximal effect)
In short: as §1

[8] = BET inhibitor-based combinations targeting novel dependencies in MECOM-rearranged (r) AML: AML-194 cell line (AID 2202237; note: nearly all actives have a fitted effect of over 40% in size; note: potency is the fitted concentration of half-maximal effect)
In short: as §1

[9] = BET inhibitor-based combinations targeting novel dependencies in MECOM-rearranged (r) AML: UCSD-AML1 cell line (AID 2202235); note: nearly all actives have a fitted effect of over 40% in size; note: potency is the fitted concentration of half-maximal effect
In short: as §2

[10] = target: Retinaldehyde dehydrogenase 3 (Homo sapiens) (UniProt P47895); experiment: qHTS for Inhibitors of the Aldehyde Dehydrogenase Family (ALDH1A3) Primary screen (AID 2061315);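 note: plate controls were DMSO vehicle for no effect and reference inhibitor for full effect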
[11] = target: Retinaldehyde dehydrogenase 3 (Homo sapiens) (UniProt P47895); experiment: qHTS for Inhibitors of the Aldehyde Dehydrogenase Family (ALDH1A3) Confirmatory screens (AID 2061311); note: potency is the fitted concentration of half-maximal effect; nearly all actives have a fitted effect of over 60% in size
[12] = target: Retinal dehydrogenase 2 (Homo sapiens) (UniProt O94788); experiment: qHTS for Inhibitors of the Aldehyde Dehydrogenase Family (ALDH1A2) Confirmation screens (AID 2061314); note: potency is the fitted concentration of half-maximal effect; nearly all actives have a fitted effect of over 65% in size
[13] = target: Retinaldehyde dehydrogenase 3 (Homo sapiens) (UniProt P47895); experiment: qHTS for Inhibitors of the Aldehyde Dehydrogenase Family (ALDH1A3) Validation screen (AID 2061312); note: % is set by controls: 0 for no effect and ±100 for the full control effect; nearly all actives have a fitted effect of over 45% in size

NC1(c2ccc(-c3nc4ccn5c(=O)[nH]nc5c4cc3-c3ccccc3)cc2)CCC1
inactive: activation [1] 26.3% and 14.1% and 3.82% | Potency [2]
active: Potency [3] 20.9 µM | Potency [4] 16.6 µM | Potency [5] 13.2 µM | Potency [6] 7.42 µM | Potency [7] 18.6 µM | Potency [8] 18.6 µM

COc1cc(N2CCN(C)CC2)ccc1Nc1nccc(-c2cn(C)c3cnccc23)n1
inactive: Potency [2]
active: Potency [1] 26.9 µM | Potency [3] 20.9 µM | Potency [4] 14.8 µM | Potency [6] 13.2 µM | Potency [9] 6.61 µM | Potency [7] 13.2 µM | Potency [8] 14.8 µM

Cc1ccc(S(=O)(=O)Nc2cc(Cl)ccc2C(=O)Nc2nc(-c3ccccc3)cs2)cc1
active: Potency [8] 7.42 µM
inactive: activation [1] 7.51% | Potency [2] | Potency [10]

FC(F)c1nc2ccccc2n1-c1nc(N2CCOCC2)nc(N2CCOCC2)n1
active: Potency [3] 3.72 µM | Potency [4] 0.235 µM | Potency [5] 0.209 µM
inactive: activation [1] 43.2% and 24.1% | Potency [2]

O=C(/C=C/C=C/c1ccc2c(c1)OCO2)N1CCCCC1
inactive: activation [1] -7.63% | Potency [2] | viability [3] 96.4% | Potency [6] | Potency [9] | Potency [7] | Potency [8]
active: Potency [4] 18.6 µM

N#C/C(=C\c1ccc(O)c(O)c1)C(=O)Nc1ccccc1
active: Potency [11] 2.25 µM
inactive: activation [1] -12.1%

CCCS(=O)c1ccc2nc(NC(=O)OC)[nH]c2c1 (stereo unspecified)
inactive: activation [1] -21.8% and -4.96% | Potency [2]
active: Potency [4] 26.3 µM | Potency [5] 23.5 µM | Potency [6] 13.2 µM | Potency [7] 8.33 µM | Potency [8] 11.8 µM

COc1ccccc1C(=O)Nc1cc2c(cc1N1CCCC1)n(C)c(=O)n2C
active: Potency [5] 16.6 µM | Potency [6] 26.3 µM
inactive: activation [1] -44.7% | Potency [2]

Cc1nc2ccc(-n3ncc(C(=O)c4cc5ccccc5[nH]4)c3N)cc2[nH]1
active: Potency [8] 16.6 µM
inactive: activation [1] 1.79% | Potency [2] | Potency [10]

Cc1ccc([N+](=O)[O-])cc1S(=O)(=O)N(C)/N=C/c1cnc2ccc(Br)cn12
active: Potency [1] 0.213 µM | Potency [3] 0.166 µM | Potency [4] 0.235 µM | Potency [5] 0.0417 µM | Potency [6] 0.166 µM | Potency [9] 0.166 µM | Potency [7] 0.166 µM | Potency [8] 0.186 µM
inactive: Potency [2]

CNC(=O)c1c(F)cccc1Nc1nc(Nc2cc3c(cc2OC)CCN3C(=O)CN(C)C)nc2[nH]ccc12
active: Potency [3] 8.33 µM | Potency [4] 9.34 µM | Potency [5] 7.42 µM | Potency [6] 6.61 µM | Potency [7] 8.33 µM | Potency [8] 7.42 µM
inactive: activation [1] 42.7% | Potency [2]

CC1(C)C=CN2C(=O)C3=CCCN3C(=O)[C@@H]2C[C@@]12Nc1ccccc1C2=O
active: Potency [11] 7.83 µM
inactive: activation [1] -19.8%

c1nc2nc(Nc3ccc(N4CCOCC4)cc3)nc(NC3CCCCC3)c2[nH]1
inactive: activation [1] -34% | Potency [2]
active: Potency [3] 4.17 µM | Potency [4] 3.32 µM | Potency [5] 0.372 µM | Potency [6] 1.48 µM | Potency [8] 2.63 µM

COc1cc(O)c2c(c1)/C=C/C[C@H](O)[C@H](O)C(=O)/C=C\C[C@H](C)OC2=O
active: Potency [1] 10.7 µM | Potency [11] 5.04 µM | Potency [12] 5.04 µM

CCCCOc1ccc(C(=O)Nc2ccc(F)cc2F)cc1
inactive: activation [1] -9.74% and -2.39% | Potency [2] | viability [3] 103% | Potency [4] | Potency [6] | Potency [7] | Potency [8]

C=CC(=O)Nc1cccc(Nc2nc(Nc3ccc(NC4CN(CCF)C4)cc3OC)ncc2C(F)(F)F)c1
active: Potency [1] 7.57 µM | Potency [3] 18.6 µM | Potency [4] 16.6 µM | Potency [5] 2.63 µM | Potency [6] 3.32 µM | Potency [9] 9.34 µM | Potency [7] 13.2 µM | Potency [8] 13.2 µM
inactive: Potency [2]

Cc1ccccc1C(C(=O)NC1CCCCC1)N(C(=O)Cn1ccnc1C)c1cccc(F)c1 (stereo unspecified)
inactive: activation [1] -12.7% and -11.5% | Potency [13] | Potency [5] | Potency [9] | Potency [8]

CCc1c(Cl)c(O)c(Cl)c(O)c1C(=O)O[C@H]1[C@H](O)[C@H](OC)[C@H](OC/C2=C\C=C\C[C@H](O)/C(C)=C\[C@H](CC)[C@@H](O[C@@H]3OC(C)(C)[C@@H](OC(=O)C(C)C)[C@H](O)[C@@H]3O)/C(C)=C/C(C)=C/C[C@@H]([C@@H](C)O)OC2=O)O[C@@H]1C
inactive: activation [1] -0.333% | Potency [10]

COc1ccc(OC)c(C2C(C#N)=C(N)Oc3n[nH]c(-c4ccc5ccccc5c4)c32)c1 (stereo unspecified)
inactive: activation [1] -0.333% | Potency [10]

CCCNCCc1ccc(NS(=O)(=O)c2ccc(OC(F)(F)F)cc2)cc1
inactive: activation [1] 6.68% | Potency [10]

COC(=O)C1=C(C)NC(C)=C(C(=O)O[C@@H]2CCCN(Cc3ccccc3)C2)[C@@H]1c1cccc([N+](=O)[O-])c1
inactive: activation [1] 8.47% and 23.4% | Potency [13] | Potency [10]

COc1cc(CCc2ccc(OCC=C(C)C)cc2)cc(OC)c1OC
inactive: activation [1] -17.6% | Potency [10]
